Source: PubChem BioAssay
Inconclusive results are not listed. The source made the active and inactive calls.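 Rule for the calls, unless noted: active = differentiation response of at least 50%, scaled between solvent and reference control, from cells with both markers; inactive = the rest.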

How the values were obtained:
[1] = rapamycin-like changes in RPL19A-GFP expression – cell-based, S. cerevisiae, multiplex flow cytometry, primary screen (AID 1862; in the data active = percent of DMSO control GFP below about 86%;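 note: lower values mimic rapamycin by blocking the RPL19A rise seen in DMSO cells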); conditions: S. cerevisiae RPL19A-GFP strain, flow cytometry fluorescence, 3 h; at 10 µM; stronger effect = lower value
[2] = TOR pathway GLN3 branch reporter MEP2-GFP changes – S. cerevisiae, multiplex flow cytometry, primary screen (AID 1867;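 active = GFP response, as percent of the DMSO control, above the screen-wide mean plus 3 SD, about 139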;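 note: median GFP channel fluorescence of barcode-gated MEP2-GFP cells measured by flow cytometry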); conditions: S. cerevisiae MEP2-GFP strain, 3 h, at 10 µM, stronger effect = higher value, 100% means same as DMSO wells
[3] = TOR pathway RTG branch CIT2 reporter changes – S. cerevisiae, GFP fusion, multiplex flow cytometry, primary screen (AID 1870;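 active = percent response above a set limit, the screen-wide mean plus 3 SD, cut at about 130% in these data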;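 note: barcoded CIT2-GFP strain pooled with four other GFP strains with rapamycin as positive control; median GFP fluorescence per well over plate mean of DMSO wells so 100% = DMSO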); conditions: S. cerevisiae CIT2-GFP expression, 3 h, at 10 µM, stronger effect = higher value
[4] = TOR pathway LAP4-GFP level changes – S. cerevisiae, multiplex flow cytometry, primary screen (AID 1873;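 active = GFP signal, as percent of the solvent control, above the screen mean plus 3 SD, about 149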); conditions: S. cerevisiae LAP4-GFP expression, 3 h, at 10 µM, stronger effect = higher value
[5] = yeast AGP1-GFP level changes, GLN3 branch – cell-based, multiplex flow cytometry, S. cerevisiae, primary screen (AID 1887;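 active = GFP signal above the screen-wide mean plus 3 SD, that is over about 124.5% of the solvent control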;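 note: AGP1-GFP fusion strain of S. cerevisiae within a five-strain barcoded multiplex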); conditions: 3 h, at 10 µM, stronger effect = higher value
[6] = reduced mouse 2C T cell binding to pMHC/ICAM-1 vesicles – MLPCN validation set, flow cytometry, LFA-1/ICAM-1 modulator project, pilot screen (AID 2523;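 active = response below a set limit, under 55% cells CD8-positive and vesicle-bound, and CD8 cells' 90th-percentile brightness under 279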;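 for vesicle binding response: mean PE anti-B7-1 fluorescence of CD8+ cells relative to row control; 100% = QL9-loaded vesicles with DMSO vehicle in the same plate row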); conditions: 2C mouse CD8+ T cells, at 7 µM, stronger effect = lower value; double positive events: measured here: CD8+/vesicle+ event percentage
[7] = target: Integrin beta-1 (Homo sapiens) + Integrin alpha-4 (Homo sapiens) (UniProt P13612+P05556); assay: alpha4beta1 integrin LIBS antibody binding reduction – U937 cells, HUTS-21 mAb, flow cytometry, validation set, VLA-4 allosteric modulator project, pilot screen (AID 2674;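 active = inhibition above 50%, about 3 SD of the validation set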;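 note: antibody binding induced by the VLA-4 ligand LDV present at three times its Kd; 0% = LDV ligand with antibody and no compound and 100% = antibody without LDV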); conditions: HUTS-21 LIBS mAb binding, at 6.7 µM, stronger effect = higher value, binding induced by LDV ligand
[8] = calorie-restriction mimetic ROS inhibitors, yeast – validation compound set, pilot screen (AID 2706;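 active = superoxide response below 65% of plate, a cut near 3 SD across the whole screen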;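 note: yeast exposed to compound for one week at 30 degrees C before staining; 100% = mean of all compound wells on the same plate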); conditions: S. cerevisiae aging, superoxide DHE fluorescence; at 10 µM; stronger effect = lower value
[9] = target: Beta-adrenergic receptor kinase 1 (Homo sapiens) (UniProt P25098); assay: GRK2 binders displacing RNA aptamer, biochemical, validation, human GRK2, bead flow cytometry (AID 488806;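 active = aptamer binding inhibition above 30%, about 3 SD of noise from non-fluorescent compounds; inactive = inhibition at or below 30%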); conditions: bead-bound GRK2, FAM-aptamer displacement, at 10 µM, stronger effect = higher value
[10] = target: Beta-2 adrenergic receptor (Homo sapiens) (UniProt P07550); assay: agonist-induced loss of surface beta2AR – cell-based, FAP fluorogen, flow cytometry, validation set, pilot screen (AID 504459;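 active = percent response above 42, roughly 3 SD of non-fluorescent test compounds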;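 note: agonist-driven loss of surface beta2AR via internalization measured by FAP dye flow cytometry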); conditions: Am2.2-beta2AR cells, at 10 µM, stronger effect = higher value
[11] = target: AP-2 complex subunit beta (Homo sapiens) (UniProt P63010); assay: beta-arrestin/AP2 interaction blockers – biochemical, validation set, GST-AP2 beads, flow cytometry, pilot screen (AID 504541;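 active = inhibition above 54%, about 3 SD of non-fluorescent compounds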;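 note: AP2 carries R879A mutation and is captured from E. coli lysate; bead-bound FITC arrestin peptide fluorescence measuring arrestin peptide binding to AP2; 0% = DMSO wells and 100% = excess unlabeled arrestin peptide control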); conditions: FITC arrestin peptide, at 10 µM, stronger effect = higher value, AP2 beta2 appendage fragment, R879A mutant
[12] = cytosolic pH regulators acting via V-ATPase – S. cerevisiae, pHLuorin, HTS validation (AID 504600; in the data active = response above about 15%;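 note: plate controls were DMSO for no effect and reference compound for full effect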); conditions: V-ATPase proton transport, at 10 µM, stronger effect = higher value
[13] = test system: anti-desmoglein-3 scFv antibody binding to human DSG3; assay: blockers of pathogenic pemphigus antibody–desmoglein-3 binding – biochemical, validation compound set, bead-based, flow cytometry, pilot screen (AID 588368;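 active = binding below the plate cutoff, the plate median minus 3 SD, with a reading above zero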;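 note: signal is the median channel fluorescence of bead-bound GFP antibody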); conditions: Protein G beads, DSG3-Fc, scFv-GFP binding, at 10 µM, stronger effect = lower value
[14] = Nile Red efflux blockade in pump-expressing yeast – validation compound set, multiplex, phenotypic, pilot screen (AID 588506;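 active = efflux inhibition above 0.42, the validation set average plus 4 SD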;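 note: Nile Red retained in cells so higher fluorescence means more efflux inhibition; 0 = negative control wells and 1 = enniatin B 25 µM full block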); conditions: S. cerevisiae pump-expressing triplex, Nile Red efflux flow cytometry; at 10 µM; stronger effect = higher value; the pumps come from Candida albicans
[15] = target: ATP-binding cassette sub-family B member 6 (Homo sapiens) (UniProt Q9NP58); assay: blockers of ABCB6-driven porphyrin uptake – K562-ABCB6 cells, flow cytometry, validation set, pilot screen (AID 588550;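 active = inhibition above the screen-wide mean plus 3 SD, about 51%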;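 note: 0% = DMSO wells and 100% = benzethonium chloride 70 µM positive control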); conditions: K562-ABCB6 porphyrin accumulation, 1 h, at 10 µM, stronger effect = higher value
[16] = AML differentiation inducers, ER-HoxA9 marrow cells – cell-based, GFP/MAC1 double positive, flow cytometry, validation set, primary screen (AID 588685); conditions: stronger effect = higher value, normalized: vehicle 0, fulvestrant 100;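 note: compound exposure lasts four days before antibody staining and flow analysis; 0% = DMSO wells and 100% = 5 µM fulvestrant positive control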

Chain of Beta-2 adrenergic receptor (Homo sapiens) (P07550 whole entry, looked up): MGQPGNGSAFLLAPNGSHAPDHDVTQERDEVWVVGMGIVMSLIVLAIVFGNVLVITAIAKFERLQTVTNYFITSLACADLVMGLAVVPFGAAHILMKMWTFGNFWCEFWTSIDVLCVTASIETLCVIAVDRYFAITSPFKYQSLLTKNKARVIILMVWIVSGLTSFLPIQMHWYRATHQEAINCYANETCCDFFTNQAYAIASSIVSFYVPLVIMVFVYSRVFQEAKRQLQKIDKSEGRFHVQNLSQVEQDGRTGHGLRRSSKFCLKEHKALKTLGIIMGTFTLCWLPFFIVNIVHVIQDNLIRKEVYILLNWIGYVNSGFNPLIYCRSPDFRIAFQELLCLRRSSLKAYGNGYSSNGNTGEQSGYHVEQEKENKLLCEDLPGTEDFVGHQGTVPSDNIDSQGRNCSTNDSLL
Chain of AP-2 complex subunit beta (Homo sapiens) (P63010 whole entry, looked up, the tested form may be a part, one chain of several): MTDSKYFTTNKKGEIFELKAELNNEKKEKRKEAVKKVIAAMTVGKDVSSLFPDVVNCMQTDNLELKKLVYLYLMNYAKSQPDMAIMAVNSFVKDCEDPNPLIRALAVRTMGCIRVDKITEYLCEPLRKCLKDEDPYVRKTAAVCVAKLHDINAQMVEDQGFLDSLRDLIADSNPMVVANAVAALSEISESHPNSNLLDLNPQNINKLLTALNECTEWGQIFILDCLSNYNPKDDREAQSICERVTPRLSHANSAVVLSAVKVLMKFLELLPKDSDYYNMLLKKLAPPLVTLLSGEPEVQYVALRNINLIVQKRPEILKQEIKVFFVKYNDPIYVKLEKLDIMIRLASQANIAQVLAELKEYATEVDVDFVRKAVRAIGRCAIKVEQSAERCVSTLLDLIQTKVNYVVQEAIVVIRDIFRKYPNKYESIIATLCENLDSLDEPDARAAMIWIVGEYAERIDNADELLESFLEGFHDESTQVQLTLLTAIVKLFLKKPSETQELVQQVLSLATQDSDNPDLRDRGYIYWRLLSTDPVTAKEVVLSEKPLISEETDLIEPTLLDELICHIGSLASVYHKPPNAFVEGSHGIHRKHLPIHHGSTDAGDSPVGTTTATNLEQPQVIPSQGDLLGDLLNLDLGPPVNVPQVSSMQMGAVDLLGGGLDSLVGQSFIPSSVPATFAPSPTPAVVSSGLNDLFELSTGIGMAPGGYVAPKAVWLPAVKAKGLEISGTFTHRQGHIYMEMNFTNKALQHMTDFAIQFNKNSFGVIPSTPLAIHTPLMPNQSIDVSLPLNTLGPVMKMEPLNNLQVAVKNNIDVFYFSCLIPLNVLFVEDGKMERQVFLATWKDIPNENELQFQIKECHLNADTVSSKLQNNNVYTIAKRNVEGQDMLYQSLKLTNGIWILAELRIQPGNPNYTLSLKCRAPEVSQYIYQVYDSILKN
Chain of Beta-adrenergic receptor kinase 1 (Homo sapiens) (P25098 whole entry, looked up): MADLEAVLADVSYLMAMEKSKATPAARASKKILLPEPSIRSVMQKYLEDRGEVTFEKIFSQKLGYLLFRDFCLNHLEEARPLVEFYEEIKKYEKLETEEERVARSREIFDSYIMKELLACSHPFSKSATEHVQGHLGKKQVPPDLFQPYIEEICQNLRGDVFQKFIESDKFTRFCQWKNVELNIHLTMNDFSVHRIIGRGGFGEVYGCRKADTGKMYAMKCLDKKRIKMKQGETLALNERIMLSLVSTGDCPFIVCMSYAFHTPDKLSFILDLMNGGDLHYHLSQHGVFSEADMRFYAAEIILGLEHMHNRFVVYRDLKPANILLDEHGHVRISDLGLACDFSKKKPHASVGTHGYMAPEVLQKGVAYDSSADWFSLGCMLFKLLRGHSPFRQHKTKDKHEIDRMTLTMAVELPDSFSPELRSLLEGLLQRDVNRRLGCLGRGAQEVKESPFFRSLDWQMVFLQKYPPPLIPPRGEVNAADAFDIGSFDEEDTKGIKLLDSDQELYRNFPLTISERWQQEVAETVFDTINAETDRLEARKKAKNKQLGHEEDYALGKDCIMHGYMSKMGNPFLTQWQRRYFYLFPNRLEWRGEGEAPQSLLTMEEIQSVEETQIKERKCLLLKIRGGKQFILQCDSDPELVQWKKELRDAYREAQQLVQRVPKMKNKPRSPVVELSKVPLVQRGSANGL
Chain of ATP-binding cassette sub-family B member 6 (Homo sapiens) (Q9NP58 whole entry, looked up): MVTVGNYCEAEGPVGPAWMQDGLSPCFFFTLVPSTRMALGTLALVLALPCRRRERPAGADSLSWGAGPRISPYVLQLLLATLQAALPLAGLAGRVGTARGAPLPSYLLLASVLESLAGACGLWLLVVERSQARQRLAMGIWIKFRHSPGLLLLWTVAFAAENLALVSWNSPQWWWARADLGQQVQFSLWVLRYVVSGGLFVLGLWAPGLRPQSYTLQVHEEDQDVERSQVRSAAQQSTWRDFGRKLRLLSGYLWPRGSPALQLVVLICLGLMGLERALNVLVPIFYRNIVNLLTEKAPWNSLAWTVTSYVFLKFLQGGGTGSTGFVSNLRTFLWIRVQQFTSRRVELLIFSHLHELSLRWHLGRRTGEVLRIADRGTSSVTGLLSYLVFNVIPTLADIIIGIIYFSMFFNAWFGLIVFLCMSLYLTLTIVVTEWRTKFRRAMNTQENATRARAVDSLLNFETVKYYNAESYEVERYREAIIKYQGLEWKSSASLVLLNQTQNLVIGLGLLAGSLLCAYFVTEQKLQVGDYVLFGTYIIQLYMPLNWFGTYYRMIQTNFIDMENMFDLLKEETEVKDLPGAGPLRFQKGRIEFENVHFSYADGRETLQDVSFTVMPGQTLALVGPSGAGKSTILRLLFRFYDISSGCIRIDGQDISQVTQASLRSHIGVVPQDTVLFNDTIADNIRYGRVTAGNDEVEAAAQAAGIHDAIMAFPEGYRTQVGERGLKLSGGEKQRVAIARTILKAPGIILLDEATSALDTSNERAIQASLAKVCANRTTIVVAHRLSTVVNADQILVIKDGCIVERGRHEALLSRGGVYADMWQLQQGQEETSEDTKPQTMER
Chain of Integrin beta-1 (Homo sapiens) + Integrin alpha-4 (Homo sapiens) (P05556 whole entry, looked up): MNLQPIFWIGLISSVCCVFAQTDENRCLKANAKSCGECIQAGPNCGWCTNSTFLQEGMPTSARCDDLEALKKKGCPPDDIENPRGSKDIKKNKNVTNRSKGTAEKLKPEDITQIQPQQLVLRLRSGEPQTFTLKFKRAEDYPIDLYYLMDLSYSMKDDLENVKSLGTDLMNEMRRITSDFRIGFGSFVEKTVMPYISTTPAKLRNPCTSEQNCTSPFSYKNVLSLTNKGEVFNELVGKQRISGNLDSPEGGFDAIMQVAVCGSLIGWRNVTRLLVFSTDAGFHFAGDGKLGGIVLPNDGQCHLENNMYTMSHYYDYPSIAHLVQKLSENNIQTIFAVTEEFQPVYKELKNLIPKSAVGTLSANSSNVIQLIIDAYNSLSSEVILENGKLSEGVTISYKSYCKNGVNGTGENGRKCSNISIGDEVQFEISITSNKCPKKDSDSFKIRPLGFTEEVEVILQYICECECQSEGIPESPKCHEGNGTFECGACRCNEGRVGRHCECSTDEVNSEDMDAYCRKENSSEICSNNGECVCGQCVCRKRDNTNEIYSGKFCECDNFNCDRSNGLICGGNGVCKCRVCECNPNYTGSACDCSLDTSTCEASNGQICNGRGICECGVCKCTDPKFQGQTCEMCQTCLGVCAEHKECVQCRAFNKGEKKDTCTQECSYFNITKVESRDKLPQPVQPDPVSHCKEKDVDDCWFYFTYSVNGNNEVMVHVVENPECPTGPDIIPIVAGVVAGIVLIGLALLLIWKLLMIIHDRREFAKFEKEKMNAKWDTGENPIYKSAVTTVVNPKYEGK
Chain of Integrin beta-1 (Homo sapiens) + Integrin alpha-4 (Homo sapiens) (P13612 whole entry, looked up): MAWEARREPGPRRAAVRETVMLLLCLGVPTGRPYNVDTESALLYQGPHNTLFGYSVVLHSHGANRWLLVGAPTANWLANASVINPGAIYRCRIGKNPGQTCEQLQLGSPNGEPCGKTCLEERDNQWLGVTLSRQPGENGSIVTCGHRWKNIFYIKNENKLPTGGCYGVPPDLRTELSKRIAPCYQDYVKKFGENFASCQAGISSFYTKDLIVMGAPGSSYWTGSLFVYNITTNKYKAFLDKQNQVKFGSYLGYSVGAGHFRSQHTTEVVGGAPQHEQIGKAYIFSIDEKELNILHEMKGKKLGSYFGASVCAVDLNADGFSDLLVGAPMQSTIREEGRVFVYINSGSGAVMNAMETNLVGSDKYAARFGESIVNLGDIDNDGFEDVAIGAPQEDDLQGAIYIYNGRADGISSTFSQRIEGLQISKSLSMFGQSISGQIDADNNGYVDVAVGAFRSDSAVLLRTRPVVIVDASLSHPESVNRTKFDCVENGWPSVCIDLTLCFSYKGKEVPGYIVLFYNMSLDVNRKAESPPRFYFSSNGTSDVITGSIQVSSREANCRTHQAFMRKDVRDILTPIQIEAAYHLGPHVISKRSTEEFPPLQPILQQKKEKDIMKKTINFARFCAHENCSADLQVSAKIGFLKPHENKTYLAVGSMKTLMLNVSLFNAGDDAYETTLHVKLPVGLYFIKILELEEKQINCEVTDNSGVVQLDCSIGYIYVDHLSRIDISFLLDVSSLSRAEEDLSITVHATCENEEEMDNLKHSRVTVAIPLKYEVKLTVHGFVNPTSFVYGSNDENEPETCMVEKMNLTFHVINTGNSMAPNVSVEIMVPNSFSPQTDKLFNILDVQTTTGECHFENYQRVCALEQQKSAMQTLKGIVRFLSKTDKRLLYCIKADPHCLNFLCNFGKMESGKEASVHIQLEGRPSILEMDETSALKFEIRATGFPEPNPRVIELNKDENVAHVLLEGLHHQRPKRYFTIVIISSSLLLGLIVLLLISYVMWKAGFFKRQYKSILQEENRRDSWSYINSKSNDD

Row | SMILES | percent of DMSO control GFP [1] | GFP response vs DMSO [2] | percent response of DMSO control [3] | GFP response vs DMSO [4] | GFP response, % of DMSO [5] | double positive events [6] | vesicle binding response [6] | inhibition [7] | superoxide response (% of plate) [8] | aptamer binding inhibition [9] | response [10] | inhibition [11] | response [12] | binding (% of control) [13] | efflux inhibition (fraction of control) [14] | inhibition [15] | differentiation response [16]
1 | CCOc1ccc2ccccc2c1CNc1nnnn1C | 102% (inactive) | 103% (inactive) | 107% (inactive) | 94% (inactive) | 96.2% (inactive) | 65.8% | 1400% (inactive) | 18.2% (inactive) | 91% (inactive) | 3% (inactive) | -8.39% (inactive) | -1.6% (inactive) | 1.46% (inactive) | 98.4% (inactive) | 0.05 (inactive) | 8% (inactive) | 13.9% (inactive)
2 | C=C1C2(C(=O)Nc3ccc(SC(F)F)cc3)CCC(C2)C1(C)C (stereo not given) | 103% (inactive) | 99.3% (inactive) | 105% (inactive) | 96% (inactive) | 100% (inactive) | 66.3% | 1190% (inactive) | 1.62% (inactive) | 82.1% (inactive) | 1% (inactive) | -6.87% (inactive) | -6.22% (inactive) | 1.62% (inactive) | 101% (inactive) | -0.29 (inactive) | 7% (inactive) | 2.2% (inactive)
3 | COc1ccc(C(=O)CC2OC(=O)c3c2ccc(OC)c3OC)cc1 (stereo not given) | 106% (inactive) | 100% (inactive) | 106% (inactive) | 99.9% (inactive) | 104% (inactive) | 63% | 256% (inactive) | 4.73% (inactive) | 107% (inactive) | 2% (inactive) | -6.79% (inactive) | -3.63% (inactive) | -4.39% (inactive) | 95.8% (inactive) | -0.01 (inactive) | 8% (inactive) | -2.69% (inactive)
4 | COc1ccc(S(=O)(=O)NCc2ccco2)c2ccccc12 | 100% (inactive) | 104% (inactive) | 88.2% (inactive) | 114% (inactive) | 87% (inactive) | 62.3% | 175% (inactive) | 7.76% (inactive) | 89.3% (inactive) | 3% (inactive) | -3.81% (inactive) | -4.99% (inactive) | 1.41% (inactive) | 96.3% (inactive) | -0.13 (inactive) | 7% (inactive) | 2.4% (inactive)
5 | CCC(C(=O)Nc1ccc2c(c1)OCCO2)c1ccccc1 (stereo not given) | 103% (inactive) | 103% (inactive) | 101% (inactive) | 113% (inactive) | 110% (inactive) | 58.6% | 143% (inactive) | 8.29% (inactive) | 96.9% (inactive) | -1% (inactive) | 3.82% (inactive) | 3.98% (inactive) | -0.08% (inactive) | 101% (inactive) | -0.03 (inactive) | -7% (inactive) | -10.4% (inactive)
6 | O=C(CN1CC[n+]2c(-c3cccs3)csc21)c1ccc(Br)cc1 | 103% (inactive) | 104% (inactive) | 108% (inactive) | 103% (inactive) | 107% (inactive) | 64% | 142% (inactive) | 1.59% (inactive) | 96.7% (inactive) | 0% (inactive) | 10.7% (inactive) | 14.7% (inactive) | 1.44% (inactive) | 99% (inactive) | -0.085 (inactive) | -9% (inactive) | -7.5% (inactive)
7 | O=C(NCc1ccc(N2CCCC2=O)cc1)c1cccc(Cl)c1 | 102% (inactive) | 101% (inactive) | 111% (inactive) | 105% (inactive) | 99.4% (inactive) | 57.4% | 215% (inactive) | -1.49% (inactive) | 101% (inactive) | 1% (inactive) | -4.33% (inactive) | 7.63% (inactive) | -1.49% (inactive) | 106% (inactive) | -0.14 (inactive) | 0% (inactive) | -5.62% (inactive)
8 | CN(C)CCCN1c2ccccc2Sc2ccccc21 | 98.1% (inactive) | 102% (inactive) | 99.6% (inactive) | 107% (inactive) | 120% (inactive) | 61.4% | 202% (inactive) | 44% (inactive) | 96.9% (inactive) | -3% (inactive) | 0.87% (inactive) | 7.22% (inactive) | -5.2% (inactive) | 102% (inactive) | -0.09 (inactive) | 8% (inactive) | 23.6% (inactive)
9 | CC(=O)N(C(C)=O)c1nc2nc(C)cc(C)n2n1 | 94.6% (inactive) | 133% (inactive) | 110% (inactive) | 86.4% (inactive) | 107% (inactive) | 67.9% | 236% (inactive) | 0.64% (inactive) | 98.5% (inactive) | 6% (inactive) | -13.9% (inactive) | -10.8% (inactive) | -0.39% (inactive) | 102% (inactive) | -0.13 (inactive) | 11% (inactive) | -6.55% (inactive)
10 | COc1cc2cc(C)nc(Cc3cccc4ccccc34)c2cc1OC | 102% (inactive) | 105% (inactive) | 98.2% (inactive) | 82.3% (inactive) | 97.7% (inactive) | 59.9% | 204% (inactive) | 1.12% (inactive) | 95.6% (inactive) | 3% (inactive) | 9.84% (inactive) | 8.39% (inactive) | -0.08% (inactive) | 101% (inactive) | 0.04 (inactive) | -9% (inactive) | 4.21% (inactive)
